The record followed here is PubChem BioAssay (EPA / NIEHS).

Where “and” joins values, the source holds several entries; their conditions need not be identical. Equal entries are not always repeated. Inconclusive results are not listed. Some compounds were tested as several samples or in several runs, with calls that do not always agree. Calls of active or inactive are those of the source. Rule for the calls, unless noted: active = hit-call score of the fitted dose curve at least 0.9, where 1 is the maximum; inactive = score below 0.9.

Test [1] can be described thus: CCTE_Shafer_MEA_dev_per_network_spike_spike_number_mean: CCTE's Neural Network Formation Assay for Mean Number of Spikes in a Network Spike, Shafer Lab (AID 2284053).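 For AC50: fitted as decrease in spikes per network spike relative to DMSO.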 The method in brief:
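Mean spike count within each network spike, taken in a 0.05 s window at its peak, was recorded on days 5, 7, 9 and 12 and integrated as trapezoidal area under the curve. Rat cortical cultures on MEA plates received continuous compound from day 0, refreshed at medium changes on DIV 5 and 9.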

A short description of test [2]: CCTE_Shafer_MEA_dev_per_network_spike_spike_percent: CCTE's Neural Network Formation Assay for Percent of Spikes in a Network Spike, Shafer Lab (AID 2284054). An outline of the steps: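 Metric: fraction of spikes falling in a 0.05 s window at network-spike peaks. Recordings were made on days 5, 7, 9 and 12 and collapsed by trapezoidal AUC. Cultures were rat cortical neurons on MEA plates, dosed continuously from plating, re-dosed at media changes.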

The nature of test [3]: CCTE_Shafer_MEA_dev_LDH: CCTE's Lactate Dehydrogenase Assay for Cytotoxicity in the Neural Network Formation Assay, Shafer Lab (AID 2284068; active = hit-call score of the fitted dose curve at least 0.9, where 1 is the maximum;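 note: exposure for twelve days from plating with re-dosing on DIV 5 and 9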). The method in brief: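 Primary rat cortical neurons were cultured on PEI-coated MEA plates and exposed from plating through day 12, with compound renewed at medium changes on DIV 5 and 9. LDH activity was read spectrophotometrically; loss of signal versus DMSO indicates reduced viability.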

Test [4] in a line: CCTE_Shafer_MEA_dev_mutual_information_norm: CCTE's Neural Network Formation Assay for Mutual Information Normalization, Shafer Lab (AID 2284091).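 For AC50: mutual information between electrodes summarised as area under curve across four recording days; potency is for a decrease in mutual information relative to DMSO.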 The method in brief: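 Shared information across electrodes, tracked on days 5, 7, 9 and 12 of network development and collapsed as trapezoidal area under the curve. Rat cortical cultures were treated continuously from plating, with treatment renewed at feeds on DIV 5 and 9; DMSO baseline, negative-direction fit.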

A short description of test [5]: CCTE_Shafer_MEA_dev_correlation_coefficient_mean: CCTE's Neural Network Formation Assay for Mean Correlation Coefficient, Shafer Lab (AID 2284093).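 For AC50: well mean pairwise spike train correlation integrated as AUC over recording days 5 to 12; potency fitted for loss of correlation relative to DMSO vehicle wells.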 The method in brief: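 Primary rat cortical neurons on PEI-coated 48-well MEA plates (16 electrodes/well) were exposed from plating day 0 through DIV12, with compound renewed at DIV5 and 9. Pairwise spike correlations were averaged per well; trapezoidal AUC across DIV5, 7, 9, 12.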

Test [6] in a line: UKN5_HCS_SBAD2_cell_viability: Viability Assessment in the University of Konstanz (UKN) Leist Lab Neurite Outgrowth Assay in human iPSC-derived immature Dorsal Root Ganglia Neurons (UKN5) (AID 2284056). The method in brief: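 iPSC-derived immature peripheral neurons (SBAD2) seeded on Matrigel with CHIR99021, SU5402 and DAPT, dosed 1 h later for 24 h. Viability from Hoechst H-33342 and calcein-AM live staining, high-content imaging; bidirectional fit versus DMSO.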

The nature of test [7]: UKN5_HCS_SBAD2_neurite_outgrowth: University of Konstanz (UKN) Leist Lab Neurite Outgrowth Assay in human iPSC-derived immature Dorsal Root Ganglia Neurons (UKN5) (AID 2284070). The following applies: actives raise or lower the signal. An outline of the steps:
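Neurite outgrowth is quantified as calcein-AM-labelled neurite area in human iPSC-derived peripheral neurons treated for 24 h, starting 1 h after plating in medium with CHIR99021 (1.5 uM), SU5402 (5 uM) and DAPT (5 uM).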

Test [8] is described as follows: UKN2_HCS_IMR90_neural_migration: University of Konstanz (UKN) Leist Lab Neural Crest Cell Migration Assay in human induced IMR90 Pluripotent Stem Cells (UKN2) (AID 2284204). The following applies: actives raise or lower the signal. An outline of the steps: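 High-content imaging of calcein-AM and Hoechst stained cells quantifies migration into a stopper-defined gap after 24 h compound exposure. Neural crest cells from IMR90 iPSC migrated 24 h in EGF/FGF N2-S medium before dosing; DMSO baseline.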

Test [9] can be described thus: UKN4_HCS_LUHMES_neurite_outgrowth: University of Konstanz (UKN) Leist Lab Neurite Outgrowth Assay in human LUHMES cells (UKN4) (AID 2284206). The following applies: actives raise or lower the signal. The method in brief:
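Neurite area in dopaminergic-model LUHMES neurons is measured by high-content imaging of calcein-AM after 24 h treatment starting shortly after day-2 replating; Hoechst staining tracks viability.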

A short description of test [10]: CCTE_Mundy_HCI_Cortical_Synap_Neur_Matur_NeuriteSpotCountPerNeuriteLength: CCTE's Synaptogenesis and Neurite Maturation Assay in rat cortical cells for Neurite Spot Count per Neurite Length, Mundy Lab (AID 2284210). An outline of the steps: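 Synaptophysin spots per unit neurite length, measured by automated imaging of MAP2/synaptophysin/Hoechst-stained neurons. Cultures from rat cortex received chemical at DIV 7 with media change through DIV 12; glial growth arrested by AraC at DIV 5; DMSO baseline.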

Test [11] can be described thus: CCTE_Mundy_HCI_Cortical_Synap_Neur_Matur_BPCount: CCTE's Synaptogenesis and Neurite Maturation Assay in rat cortical cells for Branch Point Count, Mundy Lab (AID 2284211). The method in brief:
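In this multiplexed morphology assay, cortical cells from rat receive chemicals at DIV 7 and are fixed at DIV 12, then immunostained and imaged; branch points are counted, with DMSO as baseline.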

The nature of test [12]: CCTE_Mundy_HCI_Cortical_NOG_NeuriteCount: CCTE's Neurite Outgrowth Assay in rat cortical cells for Neurite Count, Mundy Lab (AID 2284212).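 Note: cells fixed about two days after chemical exposure began.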 An outline of the steps:
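Rat cortical primary cells; compound added 2 h post-plating, 1/10 dilution of working solution. Anti-betaIII-tubulin/AF488 ICC; ArrayScan neurite count vs DMSO.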

The nature of test [13]: CCTE_Mundy_HCI_Cortical_NOG_NeuriteLength: CCTE's Neurite Outgrowth Assay in rat cortical cells for Neurite Length, Mundy Lab (AID 2284213).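 For AC50: neurites imaged about 48 to 50 h after chemical exposure began.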 An outline of the steps: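 First, rat primary cortical cells were plated and, 2 h later, given test chemical as a 1/10 dilution. Finally, βIII-tubulin immunostaining enabled automated imaging of neurite length.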
Test [14] in a line: CCTE_Shafer_MEA_acute_AB: CCTE's Alamar Blue Assay for Cytotoxicity in the Neural Acute Assay, Shafer Lab (AID 2284069; active = hit-call score of the fitted dose curve at least 0.9, where 1 is the maximum;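 note: active compounds lower the viability signal compared with DMSO wells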). An outline of the steps:
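Resazurin reduction (CellTiter Blue, 1:6 in fresh medium) read at ex 544/em 590 nm marks viability loss relative to DMSO. Cells: primary rat cortical neuron networks on microelectrode arrays, treated after baseline recording at 13 or 15 days in vitro.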
For orientation: Alamar Blue is a resazurin reagent that responds to reducing activity.

A short description of test [15]: CCTE_Shafer_MEA_dev_AB: CCTE's Alamar Blue Assay for Cytotoxicity in the Neural Network Formation Assay, Shafer Lab (AID 2284083; active = hit-call score of the fitted dose curve at least 0.9, where 1 is the maximum;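 note: resazurin reduction fluorescence as viability of cultured neurons; twelve days of exposure from plating with re-dosing on DIV 5 and 9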). An outline of the steps: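 Resazurin fluorescence, relative to DMSO, gauges viability after twelve days of exposure that began at plating of rat cortical neurons (1.5 x 10^5 cells/well, 48-well MEA); treatment renewed with full medium exchange on DIV 5 and 9.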

Test [16] is described as follows: CCTE_Shafer_MEA_acute_LDH: CCTE's Lactate Dehydrogenase Assay for Cytotoxicity in the Neural Acute Assay, Shafer Lab (AID 2284086; active = hit-call score of the fitted dose curve at least 0.9, where 1 is the maximum;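 note: active means LDH release rises above DMSO vehicle level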). An outline of the steps:
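Cytotoxicity readout: spectrophotometric LDH activity in supernatant of rat primary cortical neurons, post-plating day 13 or 15, sampled after 40 min compound exposure; signal gain relative to DMSO baseline.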

Test [17] in a line: IUF_NPC1b_proliferation_BrdU_72hr: Leibniz Research Institute for Environmental Medicine (IUF) 72-hour Neural Progenitor Cell Bromodeoxyuridine (BrdU) Proliferation Assay (NPC1b) (AID 2284207). An outline of the steps: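 Human fetal cortex-derived (GW 16-19) neural progenitor spheres, 0.25-0.35 mm, one per well in EGF/FGF proliferation medium, exposed to compound for 72 h at 37C, pH 7.2-7.6. BrdU incorporation over the final 16 h read by luminescence ELISA, relative to DMSO.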

Test [18] can be described thus: IUF_NPC1a_proliferation_area_72hr: Leibniz Research Institute for Environmental Medicine (IUF) 72-hour Neural Progenitor Cell Proliferation Area Assay (NPC1a) (AID 2284208). An outline of the steps:
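Read-out: increase in sphere area over 72 h by automated phase-contrast imaging, fitted in positive direction versus DMSO baseline. One hNPC sphere (0.25-0.35 mm) per well in EGF/FGF medium; growth-factor withdrawal served as positive control.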

A short description of test [19]: IUF_NPC1_viability_72hr: Viability Assessment at 72 hours in the Leibniz Research Institute for Environmental Medicine (IUF) Neural Progenitor Cell Proliferation Assay (NPC1) (AID 2284209). An outline of the steps: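 Three-day continuous exposure of human neural progenitor spheres under EGF/FGF-driven proliferation; cell viability scored by alamar blue signal versus DMSO.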

Regarding `FC(F)(F)COC(OCC(F)(F)F)OCC(F)(F)F`, the result in test [1], in [2], in [3], in [4] and in test [5] was inactive.

With `NC(=O)N1c2ccccc2C=Cc2ccccc21`, the compound was called inactive in test [1], in [2], in test [6], in test [3], in [7] and in test [4]. Further, the compound was classed as inactive in test [5], in [8], in [10], in [11], in [12] and in test [13]. Besides, in test [9], the AC50 (as a rule, the midpoint of the concentration-response curve, whichever way the signal moves) was 150000 nM (active).

Take `CC[C@H](C)C(=O)O[C@H]1C[C@H](O)C=C2C=C[C@H](C)[C@H](CC[C@@H](O)C[C@@H](O)CC(=O)O)[C@H]21`: the result in test [1] and in test [14] was inactive. Further, the AC50 in test [2] is 1880 nM (active); in test [15], 2.43 µM (active); in test [4] it was 1.97 µM (active); in test [5], 4.32 µM (active).

`OC(O)(C(F)C(O)(O)C(F)(F)F)C(F)(F)F`: the compound was called inactive in test [1], in test [2], in [3], in test [15], in [4] and in test [5]. For the same compound, in [5], the AC50 was 2.98 µM (active).

Consider `COc1cc2c(c(OC)c1OC)-c1ccc(OC)c(=O)cc1[C@@H](NC(C)=O)CC2`, for which the concentration at half-maximal activity (AC50) in test [1] was 12.7 nM (active); in test [2], 3 nM (active); in test [3], 16.7 nM (active); in [15] it was 0.0232 µM (active); in [4], 0.0238 µM (active); in test [5], 0.0234 µM (active). Moreover, the half-maximal activity concentration (AC50) in [11] is 37.4 nM (active); in test [12], 17.2 nM (active); in test [13] it was 12.4 nM (active). Also, the compound was called inactive in test [14] and in test [10].

In the case of `CCN(CC)C(=S)SSC(=S)N(CC)CC`, the AC50 was 102 nM (active) and 55.3 nM (active) in [1]; 161 nM (active) and 86.3 nM (active) in test [2]; 120 nM (active) and 58 nM (active) in test [3]; 146 nM (active) and 58.6 nM (active) in [15]; 94.3 nM (active) and 37.8 nM (active) in [4]; 110 nM (active) and 63.3 nM (active) in [5].

As for `OCCC(F)(F)C(F)(F)C(F)(F)C(F)(F)F`, the outcome in [1], in test [2] and in [4] was inactive. Besides, in test [5], the AC50 is 3.75 µM (active).

As for `C[C@]12C=CC(=O)C=C1CC[C@H]1[C@@H]3C[C@@H](O)[C@](O)(C(=O)CO)[C@@]3(C)C[C@H](O)[C@@]12F`, the compound was called inactive in test [1], in test [3], in test [15] and in test [4]. Also, the AC50 in test [2] is 570 nM (active); in [5], 0.202 µM (active); in [10] it was 23900 nM (active); in test [11], 2180 nM (active); in test [12] it was 22700 nM (active); in test [13], 19700 nM (active).

Take `Cc1ncc([C@@H](CCCCCCc2ccc3c(n2)NCCC3)CC(=O)O)cn1`: in test [14], the call was inactive.

Take `O=S(=O)(O)c1ccc(N=Nc2c(O)ccc3cc(S(=O)(=O)O)ccc23)cc1`: the compound was called inactive in test [14] and in test [16].

For the compound `FC(F)(F)C(F)(F)C(F)(F)C(F)(F)C(F)(F)C(F)(F)I`, the compound was classed as inactive in test [1], in test [2], in test [4] and in test [5].

On to `Cn1c(=O)c2[nH]cnc2n(C)c1=O`, for which the compound was classed as inactive in [14] and in [16].

For the compound `c1ccc2c(c1)-c1cccc3c1c-2cc1ccccc13`, the outcome in test [1], in test [2], in test [3], in test [15] and in test [5] was inactive. Also, in test [4], the AC50 was 1.35 µM (active).

Consider `CC(C)C(=O)Nc1ccc([N+](=O)[O-])c(C(F)(F)F)c1`, for which, in test [16], the call was inactive.

As to `Cn1cc[nH]c1=S`, the compound was classed as inactive in test [1], in test [2], in test [15], in test [4], in [5] and in [17]. The call in [18], in test [19], in test [10], in [11], in test [12] and in [13] was inactive. Also, the AC50 in [3] is 46.6 nM (active).
